PubChem BioAssay (NCI)
This is part of a sample that, as a whole, favours compounds with a hit. Of some 83,000 tested, about 20% had one in any assay.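 The test compound was applied at a single concentration to cells in 96-well plates for 48 hours, and percent growth was recorded.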 A number with no mark means an inactive call. Calls of active or inactive are those of the source. Rule for the calls: active = growth percent below 10; inactive = the rest.

Each molecule was assayed on SK-MEL-28 melanoma (assay: NCI-60 one-dose screen, 48 h (100 = growth as untreated, 0 = no growth, -100 = all killed)). Details: 10 µM unless noted.

Row | SMILES | growth
1 | COc1ccccc1N1CCN(CC(O)COc2c(Br)c(Br)c(Br)c3c2OC(C)(C)C3)CC1 (stereo not drawn) | 90.4%
2 | CC(=O)N[C@@H](CNC(=O)c1cc(NC(=O)c2cc(NC(=O)c3cc(NC(=O)c4nccn4C)cn3C)cn2C)cn1C)CC(=O)Nc1cn(C)c(C(=O)Nc2cc(C(=O)Nc3cc(C(=O)Nc4cc(C(=O)NCCCN(C)CCCNC(=O)c5cccc(C(=O)O)c5)n(C)c4)n(C)c3)n(C)c2)n1 | 107%
3 | O=[N+]([O-])c1ccc(NS(=O)(=O)c2cc(Cl)ccc2Cl)c2ccccc12 | 35.4%
4 | CN1CCN(C(=O)/C=C/c2ccc([N+](=O)[O-])o2)CC1 | 35.8%
5 | CCn1cc(/C=C2\Oc3cc(OCC#N)ccc3C2=O)c2cc(OC)ccc21 | 70.5%
6 | S=c1ssnc1-c1ccccn1 | 52.2%
7 | COc1ccc2c(c1)nnc1c3cccnc3[nH]c21 | 31.9%
8 | COc1cccc(/C=N/C(=S)NC2(C)C3CCC(C3)C2(C)C)c1O (stereo not drawn) | 102%
9 | CC1(C)Cc2c(Br)c(Br)c(Br)c(OCC(O)CN3CCN(c4ccccn4)CC3)c2O1 (stereo not drawn) | 115%
10 | O=C1OC(c2ccc(-c3ccccc3)cc2)=C/C1=C/C=C/c1ccccc1 | 103%
11 | CCCCCn1ncc(-c2c(O)c(O)cc3c(O)c(-c4c(C)cc5c(-c6cnn(CCCCC)n6)c(O)c(O)cc5c4O)c(C)cc23)n1 | 25.9%
12 | CCC1S/C(=N\N=C(/C)c2cc3ccccc3o2)N(c2ccccc2)C1=O (stereo not drawn) | 114%
13 | CS(=O)(=O)OCC(COS(C)(=O)=O)C(c1ccccc1)c1ccccc1 | 114%
14 | CC(=O)c1cc2c(N)c(C(=O)Nc3cccc(Cl)c3)sc2nc1C | 92.9%
15 | ClC1c2ccccc2CCc2ccccc21 | 112%
16 | CCOC(=O)C(C)(CSSCC(C)(NC(=O)c1ccc2ccccc2c1)C(=O)OCC)NC(=O)c1ccc2ccccc2c1 (stereo not drawn) | 132%
17 | COc1ccccc1S(=O)(=O)Nc1ccc2c3c(cc(-c4ccoc4)nc13)C(=O)N2C | 75.6%
18 | CN1CCN(Cn2nc(-c3cc(Cl)cc(Cl)c3Cl)n(/N=C/c3ccc(Cl)cc3)c2=S)CC1 | 111%
19 | Cc1ccn2cc(Cc3cc(=O)oc4c3ccc3ccccc34)c(=O)nc2c1 | 100%
20 | C=C1C(=O)O[C@H]2[C@H]1CC/C(COC(=O)c1ccc(Br)cc1)=C\CC[C@@]1(C)O[C@@H]21 | -27% (active)

Row | SMILES | growth
21 | COc1cc2ncnc(Oc3ccc(NC(=O)Nc4ccc(CN5CCOCC5)c(C(F)(F)F)c4)c4ccccc34)c2cc1OC | 2.47% (active)
22 | Cc1cccc(NC(=O)CCc2ccc(N3C(N)=NC(N)=NC3(C)C)cc2)c1 | 69.9%
23 | CN(C)c1ncc(C#Cc2c(F)cccc2F)c2ccccc12 | 102%
24 | O=C(NC(=S)Nc1ccc(Cl)cc1)c1ccccc1 | 96.2%
25 | COc1cc2nc(C(=O)N3CCCCC3)cc(Nc3ccccc3)c2cc1OC | 110%
26 | Oc1ccc(O)c(-[n+]2ccccc2)c1 | 116%
27 | COc1cc2c(/C=C3/C(=O)Nc4ccc(O)cc43)c(Cl)n(Cc3cc(OC)c(OC)c(OC)c3)c2cc1C | 45.2%
28 | N#Cc1c(N)nc2c(c1N)C(c1ccc(Cl)cc1)C1=C(CCCC1=O)N2c1sc2c(c1C#N)CCCC2 (stereo not drawn) | 96.6%
29 | COc1ccc2c(c1)nnn1c3ncccc3c(N=O)c21 | 16.2%
30 | COc1cc(NC(C)CCCN2C(=O)c3ccccc3C2=O)c2nc(C)ccc2c1OC (stereo not drawn) | 97.4%
31 | O=C(Nc1ccc(F)cc1)Nc1ccc(Cl)c([N+](=O)[O-])c1 | 22.6%
32 | COc1cc(/C=C/C(=O)c2c(C)n([O-])c3cc(C)c(C)cc3[n+]2=O)cc(OC)c1OC | 72.9%
33 | CCC1S/C(=N\N=C(/C)c2cccs2)N(c2ccccc2)C1=O (stereo not drawn) | 118%
34 | O=C(Nc1cccc([N+](=O)[O-])c1)c1ccc2ccccc2c1O | 93.2%
35 | CC(C)(C)OC(=O)N1CCN(CCn2cc(C(F)(F)F)c3c(Cl)ncnc32)CC1 | 52.8%
36 | COc1cc(NC(C)CCCN2C(=O)c3ccccc3C2=O)c2ncccc2c1OC (stereo not drawn) | 105%
37 | CSc1nc(N)nc2c1ncn2C | 109%
38 | O=C1C(SCCO)=C(SCCO)C(=O)N1c1ccc(-c2ccccc2)cc1 | -66.7% (active)
39 | OCc1cnccc1NC12CC3CC(CC(C3)C1)C2 | 105%

These molecules were tested on SK-MEL-2 melanoma in the same assay as above. Details: 10 µM unless noted.

Row | SMILES | growth
40 | COc1ccccc1N1CCN(CC(O)COc2c(Br)c(Br)c(Br)c3c2OC(C)(C)C3)CC1 (stereo not drawn) | 60.5%
41 | CC(=O)N[C@@H](CNC(=O)c1cc(NC(=O)c2cc(NC(=O)c3cc(NC(=O)c4nccn4C)cn3C)cn2C)cn1C)CC(=O)Nc1cn(C)c(C(=O)Nc2cc(C(=O)Nc3cc(C(=O)Nc4cc(C(=O)NCCCN(C)CCCNC(=O)c5cccc(C(=O)O)c5)n(C)c4)n(C)c3)n(C)c2)n1 | 89.4%
42 | O=[N+]([O-])c1ccc(NS(=O)(=O)c2cc(Cl)ccc2Cl)c2ccccc12 | 18.7%
43 | CN1CCN(C(=O)/C=C/c2ccc([N+](=O)[O-])o2)CC1 | 59.5%
44 | CCn1cc(/C=C2\Oc3cc(OCC#N)ccc3C2=O)c2cc(OC)ccc21 | 37.5%
45 | S=c1ssnc1-c1ccccn1 | 31.6%
46 | COc1ccc2c(c1)nnc1c3cccnc3[nH]c21 | -13.2% (active)
47 | COc1cccc(/C=N/C(=S)NC2(C)C3CCC(C3)C2(C)C)c1O (stereo not drawn) | 82.1%
48 | CC1(C)Cc2c(Br)c(Br)c(Br)c(OCC(O)CN3CCN(c4ccccn4)CC3)c2O1 (stereo not drawn) | 77.1%
49 | O=C1OC(c2ccc(-c3ccccc3)cc2)=C/C1=C/C=C/c1ccccc1 | 114%
50 | CCCCCn1ncc(-c2c(O)c(O)cc3c(O)c(-c4c(C)cc5c(-c6cnn(CCCCC)n6)c(O)c(O)cc5c4O)c(C)cc23)n1 | 3.71% (active)
51 | CCC1S/C(=N\N=C(/C)c2cc3ccccc3o2)N(c2ccccc2)C1=O (stereo not drawn) | 99.6%
52 | CS(=O)(=O)OCC(COS(C)(=O)=O)C(c1ccccc1)c1ccccc1 | 123%
53 | CC(=O)c1cc2c(N)c(C(=O)Nc3cccc(Cl)c3)sc2nc1C | 39%
54 | ClC1c2ccccc2CCc2ccccc21 | 87.8%
55 | CCOC(=O)C(C)(CSSCC(C)(NC(=O)c1ccc2ccccc2c1)C(=O)OCC)NC(=O)c1ccc2ccccc2c1 (stereo not drawn) | 107%
56 | COc1ccccc1S(=O)(=O)Nc1ccc2c3c(cc(-c4ccoc4)nc13)C(=O)N2C | 74.8%
57 | CN1CCN(Cn2nc(-c3cc(Cl)cc(Cl)c3Cl)n(/N=C/c3ccc(Cl)cc3)c2=S)CC1 | 97.6%
58 | Cc1ccn2cc(Cc3cc(=O)oc4c3ccc3ccccc34)c(=O)nc2c1 | 80.6%
59 | C=C1C(=O)O[C@H]2[C@H]1CC/C(COC(=O)c1ccc(Br)cc1)=C\CC[C@@]1(C)O[C@@H]21 | -24.5% (active)

Row | SMILES | growth
60 | COc1cc2ncnc(Oc3ccc(NC(=O)Nc4ccc(CN5CCOCC5)c(C(F)(F)F)c4)c4ccccc34)c2cc1OC | 52.1%
61 | Cc1cccc(NC(=O)CCc2ccc(N3C(N)=NC(N)=NC3(C)C)cc2)c1 | 59.9%
62 | CN(C)c1ncc(C#Cc2c(F)cccc2F)c2ccccc12 | 81.5%
63 | O=C(NC(=S)Nc1ccc(Cl)cc1)c1ccccc1 | 108%
64 | COc1cc2nc(C(=O)N3CCCCC3)cc(Nc3ccccc3)c2cc1OC | 99.5%
65 | Oc1ccc(O)c(-[n+]2ccccc2)c1 | 101%
66 | COc1cc2c(/C=C3/C(=O)Nc4ccc(O)cc43)c(Cl)n(Cc3cc(OC)c(OC)c(OC)c3)c2cc1C | 36.7%
67 | N#Cc1c(N)nc2c(c1N)C(c1ccc(Cl)cc1)C1=C(CCCC1=O)N2c1sc2c(c1C#N)CCCC2 (stereo not drawn) | 95.8%
68 | COc1ccc2c(c1)nnn1c3ncccc3c(N=O)c21 | -65.9% (active)
69 | COc1cc(NC(C)CCCN2C(=O)c3ccccc3C2=O)c2nc(C)ccc2c1OC (stereo not drawn) | 96.8%
70 | O=C(Nc1ccc(F)cc1)Nc1ccc(Cl)c([N+](=O)[O-])c1 | 2.67% (active)
71 | COc1cc(/C=C/C(=O)c2c(C)n([O-])c3cc(C)c(C)cc3[n+]2=O)cc(OC)c1OC | 69.6%
72 | CCC1S/C(=N\N=C(/C)c2cccs2)N(c2ccccc2)C1=O (stereo not drawn) | 141%
73 | O=C(Nc1cccc([N+](=O)[O-])c1)c1ccc2ccccc2c1O | 44.1%
74 | CC(C)(C)OC(=O)N1CCN(CCn2cc(C(F)(F)F)c3c(Cl)ncnc32)CC1 | 44.5%
75 | COc1cc(NC(C)CCCN2C(=O)c3ccccc3C2=O)c2ncccc2c1OC (stereo not drawn) | 94.8%
76 | CSc1nc(N)nc2c1ncn2C | 92.3%
77 | O=C1C(SCCO)=C(SCCO)C(=O)N1c1ccc(-c2ccccc2)cc1 | -73.5% (active)
78 | OCc1cnccc1NC12CC3CC(CC(C3)C1)C2 | 95.1%
